The text below walks through data of PubChem BioAssay (EPA / NIEHS).

Assay [1] can be described thus: ATG_PXRE_CIS: Attagene CIS-FACTORIAL HepG2 Assay for human Pregnane X Receptor Element (PXRE) (AID 2282957). Conditions: HepG2 Attagene CIS-FACTORIAL PXRE reporter, mRNA; actives raise or lower the signal. In a few lines:
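HepG2 cells transiently transfected with cis-element-driven multiplexed reporter units; after 24 h chemical exposure, reporter mRNA measured by RT-PCR, 6-FAM labelling, HpaI digestion and capillary electrophoresis. Bidirectional fitting relative to DMSO.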

Assay [2] in a line: ATG_PPRE_CIS: Attagene CIS-FACTORIAL HepG2 Assay for human Peroxisome Proliferator-activated Response Element (PPRE) (AID 2282958). The conditions noted are these: HepG2 PPRE cis-element reporter, Attagene transcription factor profiling; actives raise or lower the signal. The method, boiled down: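 HepG2, transient MRTU transfection (cis promoter elements, endogenous TFs). 24 h dosing. RNA → oligo(dT) RT → PCR → 6-FAM primer extension → HpaI digest → CE. Bidirectional fit vs DMSO.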

A short description of assay [3]: ATG_RORE_CIS: Attagene CIS-FACTORIAL HepG2 Assay for human RAR-related Orphan Receptor Element (RORE) (AID 2282959). Conditions: HepG2 Attagene cis-factorial RORE reporter, mRNA; actives raise or lower the signal. In a few lines: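 Transient MRTU transfection of human HepG2 liver cells (FuGene 6); 24 h compound exposure; TriZol RNA, oligo(dT) RT, PCR, FAM labeling, HpaI cut, CE fragment analysis. DMSO = negative control/baseline.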

Assay [4] is described as follows: ATG_Sox_CIS: Attagene CIS-FACTORIAL HepG2 Assay for human SRY-box transcription factor (SOX) (AID 2282960). Conditions: HepG2 Attagene cis-factorial SOX reporter, mRNA; actives raise or lower the signal. In a few lines:
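Endogenous factor activity in human liver HepG2 cells carrying transfected cis-regulated reporter units. RNA taken 24 h post-dose, reverse-transcribed, PCR-amplified and sized by capillary electrophoresis. Gain or loss of signal fitted relative to DMSO.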

Assay [5] is described as follows: ATG_SREBP_CIS: Attagene CIS-FACTORIAL HepG2 Assay for human Sterol Regulatory Element Binding (SREBP) (AID 2282962). The conditions noted are these: HepG2 Attagene cis-factorial SREBP reporter, mRNA; actives raise or lower the signal. In a few lines: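 mRNA induction of transfected cis-promoter reporters in HepG2 cells, 24 h post-dose. Detection: RT-PCR with 6-FAM-labelled products, HpaI digest, capillary electrophoresis. DMSO served as negative control and baseline.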

In assay [6] the target is Signal transducer and activator of transcription 3 (Homo sapiens) (UniProt P40763). The experiment in a line: ATG_STAT3_CIS: Attagene CIS-FACTORIAL HepG2 Assay for human Signal Transducer and Activator of Transcription 3 (STAT3) (AID 2282963). Conditions: HepG2, Attagene cis-factorial STAT3 reporter transcription; actives raise or lower the signal. The method, boiled down: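 HepG2 cells transiently transfected with cis-element-driven multiple reporter transcription units; after 24 h chemical exposure, reporter mRNA measured by RT-PCR, 6-FAM primer-extension labelling, HpaI digestion and capillary electrophoresis. Bidirectional fitting versus DMSO baseline.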
Signal transducer and activator of transcription 3 (Homo sapiens), sequence (P40763 whole entry, looked up): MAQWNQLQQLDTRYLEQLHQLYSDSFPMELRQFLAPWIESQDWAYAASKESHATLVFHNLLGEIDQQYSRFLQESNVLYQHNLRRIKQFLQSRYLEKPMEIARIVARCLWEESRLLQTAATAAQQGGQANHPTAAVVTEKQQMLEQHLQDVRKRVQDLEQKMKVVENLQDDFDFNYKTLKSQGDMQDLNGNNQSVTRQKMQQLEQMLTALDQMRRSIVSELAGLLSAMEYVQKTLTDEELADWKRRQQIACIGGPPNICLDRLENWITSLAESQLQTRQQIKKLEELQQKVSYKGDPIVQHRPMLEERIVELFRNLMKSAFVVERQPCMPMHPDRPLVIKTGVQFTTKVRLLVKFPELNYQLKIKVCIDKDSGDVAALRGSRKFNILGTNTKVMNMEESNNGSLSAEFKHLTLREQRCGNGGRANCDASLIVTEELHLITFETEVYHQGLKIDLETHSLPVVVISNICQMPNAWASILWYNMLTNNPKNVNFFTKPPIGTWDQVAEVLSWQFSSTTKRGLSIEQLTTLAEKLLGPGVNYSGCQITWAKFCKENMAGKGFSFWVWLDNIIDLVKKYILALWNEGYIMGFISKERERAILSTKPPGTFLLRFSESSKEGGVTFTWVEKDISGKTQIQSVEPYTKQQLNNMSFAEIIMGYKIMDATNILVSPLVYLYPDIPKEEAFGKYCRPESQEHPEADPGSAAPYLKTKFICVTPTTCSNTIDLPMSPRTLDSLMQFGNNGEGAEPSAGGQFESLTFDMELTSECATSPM

A short description of assay [7]: ATG_TA_CIS: Attagene CIS-FACTORIAL HepG2 Assay for human TA Basal Promoter (AID 2282964). The conditions noted are these: HepG2 Attagene CIS-factorial TA basal promoter reporter; actives raise or lower the signal. In a few lines: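 Transient MRTU transfection of HepG2 preceded 24 h compound exposure. Reporter mRNA levels were then read by RT-PCR with capillary electrophoresis, and this background-control endpoint was fitted bidirectionally to DMSO.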

Assay [8] can be described thus: ATG_TAL_CIS: Attagene CIS-FACTORIAL HepG2 Assay for human TAL Basal Promoter (AID 2282966).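 Also: background control endpoint measuring basal TAL promoter reporter mRNA not a specific factor.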 Conditions: HepG2 Attagene cis-factorial TAL promoter reporter; actives raise or lower the signal. The method, boiled down: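 HepG2 cells transiently transfected with multiplexed cis-promoter reporter units, dosed 24 h. Reporter mRNA quantified by RT-PCR, 6-FAM labelling, HpaI digestion and capillary electrophoresis; TAL basal promoter serves as background control, fitted bidirectionally versus DMSO.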

Assay [9] in a line: ATG_TGFb_CIS: Attagene CIS-FACTORIAL HepG2 Assay for human Transforming Growth Factor (TGF) (AID 2282967). Conditions: HepG2 Attagene CIS TGFb reporter, mRNA transcription; actives raise or lower the signal. The method, boiled down:
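After a 24-hour incubation with compound, transfected HepG2 cells were lysed for RNA; reporter cDNA was amplified, fluorescently end-labeled and separated by CE. DMSO served as baseline for bidirectional fits.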

Assay [10] is described as follows: ATG_VDRE_CIS: Attagene CIS-FACTORIAL HepG2 Assay for human Vitamin D Receptor Element (VDRE) (AID 2282968). Conditions: HepG2 VDRE cis-reporter transcription, actives raise or lower the signal. In a few lines: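 HepG2 cells transiently transfected with cis-element reporter units, dosed 24 h; reporter mRNA measured by RT-PCR, 6-FAM labeling, HpaI digestion and capillary electrophoresis. Activity fitted bidirectionally against DMSO baseline.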

Assay [11] addresses Estrogen receptor (Homo sapiens) (UniProt P03372). The experiment in a line: ATG_ERa_TRANS: Attagene TRANS-FACTORIAL HepG2 Assay for human Estrogen Receptor alpha (ERa) (AID 2282970; active = hit-call score of the fitted dose curve at least 0.9, where 1 is the maximum). Conditions: HepG2 Attagene TRANS ERa GAL4 reporter, mRNA. In a few lines: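 HepG2 cells transiently transfected with multiplexed GAL4-UAS reporter units read out chimeric NR-Gal4 activity. After 24 h compound exposure, reporter mRNA was quantified by RT-PCR, 6-FAM labeling, HpaI digestion and capillary electrophoresis, relative to DMSO.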

The target of assay [12] is X-box-binding protein 1 (Homo sapiens) (UniProt P17861). The experiment in a line: ATG_Xbp1_CIS: Attagene CIS-FACTORIAL HepG2 Assay for human X-box Binding Protein 1 (XBP1) (AID 2282972). The conditions noted are these: HepG2 XBP1 cis-element reporter, Attagene multiplex; actives raise or lower the signal. The method, boiled down: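 Fluorescence-labelled cDNA fragments from reporter transcripts, separated by capillary electrophoresis, give the signal. Source: HepG2 cells transfected with promoter-driven reporter units, harvested 24 h post-dose. DMSO served as reference for bidirectional curve fitting.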
X-box-binding protein 1 (Homo sapiens), sequence (P17861 whole entry, looked up, the tested form may be a part): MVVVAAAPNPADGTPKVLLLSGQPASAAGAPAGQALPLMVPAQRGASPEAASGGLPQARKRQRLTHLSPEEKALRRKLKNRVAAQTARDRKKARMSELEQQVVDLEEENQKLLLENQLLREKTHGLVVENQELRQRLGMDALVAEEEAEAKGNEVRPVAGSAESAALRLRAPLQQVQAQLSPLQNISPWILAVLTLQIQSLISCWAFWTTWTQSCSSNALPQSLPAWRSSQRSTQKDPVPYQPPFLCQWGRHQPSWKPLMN

Assay [13] is described as follows: ATG_M_19_TRANS: Attagene TRANS-FACTORIAL HepG2 Assay for M19 Transcription Factor (Internal Marker) (AID 2282974; active = hit-call score of the fitted dose curve at least 0.9, where 1 is the maximum). Conditions: HepG2 Attagene TRANS-FACTORIAL M19 internal marker reporter. In a few lines: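 Fluorescence of 6-FAM-labelled reporter cDNA fragments, separated by capillary electrophoresis, served as the readout. These derived from HepG2 cells carrying transfected GAL4-UAS reporter units after 24 h dosing, with DMSO as negative control.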

The target of assay [14] is Glucocorticoid receptor (Homo sapiens) (UniProt P04150). The experiment in a line: ATG_GR_TRANS: Attagene TRANS-FACTORIAL HepG2 Assay for human Glucocorticoid Receptor (GR) (AID 2282978; active = hit-call score of the fitted dose curve at least 0.9, where 1 is the maximum;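 also: activators score as hits since higher reporter transcript over DMSO is fitted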). The conditions noted are these: HepG2 Attagene TRANS GR reporter, mRNA transcription. In a few lines: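 Fluorescent capillary-electrophoresis quantitation of reporter mRNA is the readout, taken 24 h after dosing human HepG2 cells carrying transiently transfected GAL4-UAS reporter units activated by chimeric NR-GAL4 fusions; activity scored as induction over DMSO.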
Glucocorticoid receptor (Homo sapiens), sequence (P04150 whole entry, looked up, the tested form may be a part): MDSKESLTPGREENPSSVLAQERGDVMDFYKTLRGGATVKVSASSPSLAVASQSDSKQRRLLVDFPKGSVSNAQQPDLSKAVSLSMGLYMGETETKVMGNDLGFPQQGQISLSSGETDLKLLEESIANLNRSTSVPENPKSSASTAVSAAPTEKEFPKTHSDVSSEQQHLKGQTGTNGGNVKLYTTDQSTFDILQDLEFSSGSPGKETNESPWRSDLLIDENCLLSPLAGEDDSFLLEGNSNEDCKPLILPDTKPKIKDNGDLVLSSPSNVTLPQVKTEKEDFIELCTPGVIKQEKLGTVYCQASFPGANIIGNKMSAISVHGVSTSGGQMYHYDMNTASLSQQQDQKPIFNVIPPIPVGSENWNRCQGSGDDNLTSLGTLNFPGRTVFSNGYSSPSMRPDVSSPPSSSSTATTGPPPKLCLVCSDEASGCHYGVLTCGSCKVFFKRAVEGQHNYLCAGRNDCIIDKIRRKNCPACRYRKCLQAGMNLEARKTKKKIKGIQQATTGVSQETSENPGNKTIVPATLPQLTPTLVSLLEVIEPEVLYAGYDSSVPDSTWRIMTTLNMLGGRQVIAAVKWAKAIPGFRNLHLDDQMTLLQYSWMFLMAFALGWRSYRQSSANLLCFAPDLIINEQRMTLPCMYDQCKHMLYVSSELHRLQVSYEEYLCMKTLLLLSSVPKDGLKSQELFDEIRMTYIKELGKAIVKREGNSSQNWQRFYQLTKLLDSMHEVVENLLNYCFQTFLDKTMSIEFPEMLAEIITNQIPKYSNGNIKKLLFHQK

Assay [15] concerns the target Transcription factor Sp1 (Homo sapiens) (UniProt P08047). Description: ATG_Sp1_CIS: Attagene CIS-FACTORIAL HepG2 Assay for human Specificity Protein 1 (Sp1) (AID 2282961). Conditions: HepG2 Sp1 cis-reporter transcription, actives raise or lower the signal. The method, boiled down:
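Transient MRTU-transfected HepG2, 24 h compound exposure. Total RNA → oligo(dT) RT → PCR of reporter → 6-FAM primer extension → HpaI digest → CE. Endpoint fitted both directions vs DMSO.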

The nature of assay [16]: ATG_TCF_b_cat_CIS: Attagene CIS-FACTORIAL HepG2 Assay for human T-Cell-Factor with beta-catenin (TCF/b-cat) (AID 2282965). The conditions noted are these: HepG2 TCF/beta-catenin cis-reporter transcription, actives raise or lower the signal. The method, boiled down: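 HepG2 cells transiently transfected with multiple cis-promoter-regulated reporter transcription units, so endogenous transcription factor activity is measured. Reporter mRNA read 24 hours after dosing by RT-PCR, fluorescent labelling and capillary electrophoresis; bidirectional fitting against DMSO.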

Assay [17] is described as follows: ATG_GAL4_TRANS: Attagene TRANS-FACTORIAL HepG2 Assay for GAL4 (Internal Marker) (AID 2282976; active = hit-call score of the fitted dose curve at least 0.9, where 1 is the maximum). Conditions: HepG2 Attagene TRANS GAL4 internal marker reporter. In a few lines: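 Background-control readout: GAL4-UAS reporter transcript in transiently transfected HepG2 cells after 24 h compound exposure. Measured by RT-PCR, 6-FAM primer extension, HpaI digest and capillary electrophoresis; gain-of-signal fit versus DMSO.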

Assay [18] addresses Nuclear receptor subfamily 1 group I member 3 (Homo sapiens) (UniProt Q14994). Description: ATG_CAR_TRANS: Attagene TRANS-FACTORIAL HepG2 Assay for human Constitutive Androstane Receptor (CAR) (AID 2282969; active = hit-call score of the fitted dose curve at least 0.9, where 1 is the maximum;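 also: activators raise reporter mRNA above DMSO so AC50 marks induction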). Conditions: HepG2 Attagene TRANS-FACTORIAL CAR reporter. In a few lines:
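HepG2 cells transiently transfected with multiplexed GAL4-UAS reporter units expressing chimeric NR-Gal4 proteins; compound exposure 24 h. Reporter mRNA measured by RT-PCR, 6-FAM labelling, HpaI digestion and capillary electrophoresis; gain-of-signal fitted against DMSO baseline.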

Assay [19] concerns the target Estrogen-related receptor gamma (Homo sapiens) (UniProt P62508). Description: ATG_ERRg_TRANS: Attagene TRANS-FACTORIAL HepG2 Assay for human Estrogen-Related Receptor gamma (ERRg) (AID 2282977; active = hit-call score of the fitted dose curve at least 0.9, where 1 is the maximum;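 also: hits increase reporter signal over DMSO so potencies reflect activators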). The conditions noted are these: HepG2 Attagene TRANS reporter, ERRg transactivation. The method, boiled down:
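Transient HepG2 transfectants, 24 h compound exposure, GAL4-UAS reporter mRNA by RT-PCR/6-FAM labelling/capillary electrophoresis; positive direction vs DMSO.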

SMILES strings stand for the structures. Values joined by “and” are separate entries in the source; they are usually repeats but may differ in a detail not shown here. Equal values may be shown once. Inconclusive results are not listed. More than one record can exist for a structure, and the calls need not agree. Active and inactive are the calls of the source. The calls were made as follows, unless noted: active = hit-call score of the fitted dose curve at least 0.9, where 1 is the maximum; inactive = score below 0.9.

Transcription factor Sp1 (Homo sapiens), sequence (P08047 whole entry, looked up): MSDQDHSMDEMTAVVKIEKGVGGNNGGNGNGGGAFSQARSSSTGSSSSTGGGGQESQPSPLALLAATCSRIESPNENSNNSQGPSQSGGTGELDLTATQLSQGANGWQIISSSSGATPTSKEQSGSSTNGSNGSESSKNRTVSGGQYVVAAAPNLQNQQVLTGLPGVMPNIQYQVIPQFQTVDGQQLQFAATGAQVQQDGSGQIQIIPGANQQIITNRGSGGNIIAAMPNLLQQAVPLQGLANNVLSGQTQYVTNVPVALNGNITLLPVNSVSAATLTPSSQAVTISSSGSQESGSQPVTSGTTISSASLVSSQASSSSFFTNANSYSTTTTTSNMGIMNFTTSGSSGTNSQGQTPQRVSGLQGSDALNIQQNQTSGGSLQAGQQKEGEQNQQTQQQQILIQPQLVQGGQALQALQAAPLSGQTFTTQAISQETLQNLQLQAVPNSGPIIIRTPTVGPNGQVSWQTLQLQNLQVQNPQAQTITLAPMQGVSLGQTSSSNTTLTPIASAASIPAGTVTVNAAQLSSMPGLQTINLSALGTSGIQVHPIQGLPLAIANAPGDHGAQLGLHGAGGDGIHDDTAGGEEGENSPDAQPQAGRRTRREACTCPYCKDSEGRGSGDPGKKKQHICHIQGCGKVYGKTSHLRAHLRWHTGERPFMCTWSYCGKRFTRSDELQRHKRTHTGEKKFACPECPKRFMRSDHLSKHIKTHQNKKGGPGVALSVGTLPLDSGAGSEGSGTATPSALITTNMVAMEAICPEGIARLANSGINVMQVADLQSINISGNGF
Estrogen receptor (Homo sapiens), sequence (P03372 whole entry, looked up, the tested form may be a part): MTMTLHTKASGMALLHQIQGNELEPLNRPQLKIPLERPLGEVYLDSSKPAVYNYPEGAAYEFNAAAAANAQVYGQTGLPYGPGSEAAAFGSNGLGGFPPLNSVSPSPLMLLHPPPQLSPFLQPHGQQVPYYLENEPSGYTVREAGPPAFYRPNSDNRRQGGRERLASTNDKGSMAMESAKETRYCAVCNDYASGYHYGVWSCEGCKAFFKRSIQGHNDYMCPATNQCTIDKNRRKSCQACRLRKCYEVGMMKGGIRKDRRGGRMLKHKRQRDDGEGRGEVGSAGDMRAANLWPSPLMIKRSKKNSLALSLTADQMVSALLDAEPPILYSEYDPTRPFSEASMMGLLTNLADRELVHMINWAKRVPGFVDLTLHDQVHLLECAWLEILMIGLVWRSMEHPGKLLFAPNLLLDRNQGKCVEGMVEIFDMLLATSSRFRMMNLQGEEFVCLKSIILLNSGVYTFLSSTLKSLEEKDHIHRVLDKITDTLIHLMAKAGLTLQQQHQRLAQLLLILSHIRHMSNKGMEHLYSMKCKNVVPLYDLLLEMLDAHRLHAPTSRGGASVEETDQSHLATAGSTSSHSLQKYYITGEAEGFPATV
Nuclear receptor subfamily 1 group I member 3 (Homo sapiens), sequence (Q14994 whole entry, looked up, the tested form may be a part): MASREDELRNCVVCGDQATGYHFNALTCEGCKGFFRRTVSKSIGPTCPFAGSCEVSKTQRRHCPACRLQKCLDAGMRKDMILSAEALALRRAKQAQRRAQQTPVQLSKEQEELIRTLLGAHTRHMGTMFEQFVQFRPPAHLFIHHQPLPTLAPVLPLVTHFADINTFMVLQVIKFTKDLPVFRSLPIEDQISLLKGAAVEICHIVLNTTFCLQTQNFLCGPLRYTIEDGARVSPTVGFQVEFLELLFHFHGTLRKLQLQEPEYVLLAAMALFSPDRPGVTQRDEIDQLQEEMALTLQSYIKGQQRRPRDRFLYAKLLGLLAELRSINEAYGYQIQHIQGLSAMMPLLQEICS
Estrogen-related receptor gamma (Homo sapiens), sequence (P62508 whole entry, looked up, the tested form may be a part): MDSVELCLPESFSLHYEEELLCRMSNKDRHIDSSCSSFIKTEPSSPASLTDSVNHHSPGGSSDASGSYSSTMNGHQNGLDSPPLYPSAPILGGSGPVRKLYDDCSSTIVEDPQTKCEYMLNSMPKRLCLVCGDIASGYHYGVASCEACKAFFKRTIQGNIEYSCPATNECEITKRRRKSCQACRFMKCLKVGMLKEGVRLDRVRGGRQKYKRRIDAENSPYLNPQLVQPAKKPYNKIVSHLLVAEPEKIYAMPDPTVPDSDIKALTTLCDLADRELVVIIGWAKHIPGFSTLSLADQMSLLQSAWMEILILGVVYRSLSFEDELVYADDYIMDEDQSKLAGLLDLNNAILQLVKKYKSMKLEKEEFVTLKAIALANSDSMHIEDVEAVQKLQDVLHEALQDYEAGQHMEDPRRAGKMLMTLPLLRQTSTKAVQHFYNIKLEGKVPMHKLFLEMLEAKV

What is called AC50 is the concentration at which the activity in the assay is half-maximal. `CCc1ccccc1O`: the values for the AC50 in [1] and in [10] were 10.8 µM (active) and 27.9 µM (active), respectively. Also, the call in [2], in [3], in assay [4], in assay [5], in assay [6] and in [7] was inactive. Also, the compound was classed as inactive in [8], in [9], in [11], in assay [12], in [13] and in assay [14].
Regarding `CCCCCCCCCC=CCC1CC(=O)OC1=O` (centres undefined), the call in assay [1], in assay [3], in [4], in [15], in assay [6] and in [7] was inactive. Moreover, the compound was classed as inactive in assay [16], in [8], in assay [9], in assay [10], in assay [11] and in [12]. Also, in assay [5], the AC50 is 67.9 µM (active).
As to `NS(=O)(=O)O`, the call in assay [1], in assay [2], in assay [4], in assay [15], in [5] and in assay [6] was inactive. Further, the call in assay [7], in assay [16], in assay [8], in assay [9], in assay [10] and in [12] was inactive. Besides, the call in assay [13], in assay [17] and in assay [14] was inactive.
Turning to `COc1cccc(O)c1`, the result in [1], in assay [2], in [3], in [4], in assay [5] and in assay [6] was inactive. The outcome in [7], in assay [16], in assay [8], in assay [9], in assay [10] and in [18] was inactive. Besides, the outcome in assay [12], in assay [13] and in [17] was inactive.
Turning to `CCN(CC)CC`, the call in assay [1], in [3], in assay [4], in assay [15], in [7] and in assay [16] was inactive. Moreover, the compound was classed as inactive in assay [8], in assay [9], in assay [10], in assay [18], in assay [12] and in assay [13]. The compound was classed as inactive in assay [17] and in assay [14]. Further, the AC50 in [4] was 18.3 µM (active).
As to `OCC(CO)(CBr)CBr`, the compound was classed as inactive in assay [1], in assay [2], in assay [3], in assay [4], in assay [5] and in assay [6]. In addition, the result in assay [7], in assay [16], in assay [8], in [9], in assay [12] and in assay [13] was inactive. In addition, the result in [19] and in [14] was inactive.
As for `CC(C)c1c(C(=O)Nc2ccccc2)c(-c2ccccc2)c(-c2ccc(F)cc2)n1CC[C@@H](O)C[C@@H](O)CC(=O)O`, the AC50 in [1] was 5.31 µM (active) and 12.2 µM (active); in assay [5], 0.156 µM (active); in assay [7] it was 66.4 µM (active) and 45 µM (active); in assay [16] it was 144 µM (active); in assay [8], 41.9 µM (active) and 20.2 µM (active); in assay [10] it was 14.2 µM (active) and 7.84 µM (active). Also, the compound was called inactive in assay [3], in assay [4], in [15], in assay [5], in assay [16] and in assay [9]. Also, the compound was classed as inactive in [12], in assay [13], in [17] and in [14].
For `CCCCCCCC(OC)OC`, the call in [1], in assay [2], in assay [3], in assay [4], in assay [6] and in assay [7] was inactive. The call in [16], in assay [8], in assay [9], in assay [10], in [12] and in assay [14] was inactive.
Consider `C[C@]12CC[C@@H]3c4ccc(O)cc4CC[C@H]3[C@@H]1C[C@@H](O)[C@@H]2O`, for which the outcome in [1], in [3], in [4], in [15], in assay [5] and in assay [6] was inactive. Further, the compound was classed as inactive in assay [7], in assay [16], in [8], in assay [9], in assay [10] and in [12]. In addition, the outcome in assay [13] and in [17] was inactive. In addition, the AC50 in assay [10] is 27.1 µM (active).
